High-throughput results (PubChem BioAssay)
Hits are enriched below; roughly 3.7% of the tested compounds scored in any of these assays.
Rce1 inhib = yeast Ras-converting enzyme inhibition; Q03530; yeast membranes, quenched prenylated peptide cleavage fluorescence; calls only; hit rate 0.27% among 290,000; AID 2563;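 active = fall in fluorescence gain of 50% or more versus controls, with final raw signal at or below 3038400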;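 also: plate controls were neutral control wells for no effect and wells lacking membranes for full effect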
Target sequence (Q03530 whole entry, looked up): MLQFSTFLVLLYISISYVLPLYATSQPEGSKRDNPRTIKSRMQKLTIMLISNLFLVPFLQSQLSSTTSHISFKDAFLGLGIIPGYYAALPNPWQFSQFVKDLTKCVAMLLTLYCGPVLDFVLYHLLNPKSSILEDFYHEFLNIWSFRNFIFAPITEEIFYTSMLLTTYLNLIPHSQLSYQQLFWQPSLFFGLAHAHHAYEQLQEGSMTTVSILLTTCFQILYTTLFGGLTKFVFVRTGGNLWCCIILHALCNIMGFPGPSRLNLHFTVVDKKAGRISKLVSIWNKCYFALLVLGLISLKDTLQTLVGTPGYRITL
PfHsp90 set2 = reduces growth (ATP signal) of yeast expressing P. falciparum Hsp90. S. cerevisiae expressing PfHsp90, BacTiter-Glo ATP, 48 h; yeast lacking PDR1 and PDR3 efflux regulators. inhibition, % at 9.4 µM. hit rate 0.32% among 310,000. AID 504621;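 active = every replicate shows inhibition above about 80%, whatever the replicate mean, limit read from the data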;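 also: 0% = DMSO neutral controls and 100% = 20 µM radicicol positive controls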
tim10-1 inh = tim10-1 yeast growth inhibition | S. cerevisiae tim10-1 ts strain growth, BacTiter-Glo, 24 h | inhibition, % at 20 µM | hit rate 2.2% among 330,000;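 active = inhibition of at least 40%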;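 also: mutant grown at 25 °C; 0% = DMSO wells with yeast and 100% = wells holding no yeast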
TIM10 inh = TIM10 yeast growth inhibition; S. cerevisiae TIM10 strain growth, BacTiter-Glo luminescence, 24 h; inhibition, % at 10 µM; hit rate 1.4% among 330,000; AID 463195;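 active = inhibition of 40% or more at the single tested concentration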;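 also: wild-type TIM10 isogenic control strain grown at permissive 25 °C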
tim23-1 inh = tim23-1 yeast growth inhibition; S. cerevisiae tim23-1 growth, BacTiter-Glo luminescence, 24 h; inhibition, % at 20 µM; hit rate 1.3% among 330,000; AID 463212;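 active = growth inhibition of the mutant yeast at or above 50%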;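 also: temperature-sensitive mutant grown at 25 °C; plate controls were DMSO-treated mutant yeast for no effect and medium wells lacking yeast for full effect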
tim23-1 confirm = confirmation of tim23-1 mutant yeast growth inhibitors | S. cerevisiae tim23-1 growth, BacTiter-Glo luminescence, 24 h | AID 463218 | shares compounds with tim23-1 inh | inhibition, % at 20 µM | hit rate 83% among 4,400;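 active = inhibition above about 39% in either of two replicate wells at 20 µM, limit read from the data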;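 also: temperature-sensitive tim23-1 mutant grown at 25 °C; 0% = DMSO wells with yeast and 100% = medium wells without yeast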
* marks the source's active call; other numbers are inactive results; i = inactive; / = no result shown.

SMILES | Rce1 inhib | PfHsp90 set2 | tim10-1 inh | TIM10 inh | tim23-1 inh | tim23-1 confirm
CN(C)c1ccc(N=Cc2nc(-c3ccccc3)oc2OC(=O)c2cccc(Cl)c2)cc1 | i | -5 | 1 | 16 | 9 | /
O=C(CSc1ccc2ccccc2n1)N/N=C/c1ccc(O)cc1 | i | 17 | 1 | 7 | 20 | /
COc1ccc(/C=N/NC(=O)c2cc(-c3ccc4c(c3)OCO4)n[nH]2)cc1OC | i | -16 | -3 | -14 | -8 | /
Clc1ccc(/C=C/c2nc3ccccc3[nH]2)cc1 | i | 59 | 7 | 37 | 46 | /
c1ccc2c(-c3ccc(OCCN4CCCCC4)cc3)c(-c3ccsc3)sc2c1 | / | 32 | -6 | 29 | 63* | 65*
CCN(CC)c1ccc(NC(=O)c2ccccc2Br)cc1S(=O)(=O)Nc1ccccc1OC | i | -30 | 14 | 15 | 50* | 86*
CCOc1ccccc1OCCCC(=O)Nc1cc(S(=O)(=O)N2CCOCC2)ccc1OC | / | / | 3 | 8 | 6 | /
O=C(Nc1ccccc1Cl)c1ccc(-c2ccccn2)s1 | i | -17 | -16 | 18 | 19 | /
C#Cc1ccc([C@@H]2C=C(C(=O)N3CCOCC3)O[C@H](OCC)[C@H]2CCCO)cc1 | i | -9 | 21 | 6 | 10 | /
Oc1ccc2ccccc2c1C=Nc1ccccc1Br | i | 5 | 21 | 26 | 53* | 51*
Clc1cccc(-c2ccc3ncnc(NCc4cccs4)c3c2)c1 | / | 17 | 19 | 24 | 51* | 40*
CC(C)(C)C(=O)N1CCN(c2ncnc3scc(-c4ccccc4)c23)CC1 | i | -20 | 31 | 26 | 51* | 29
O=C(NC1CCN(C(=S)Nc2ccccc2)CC1)C1CCCCC1 | i | -25 | -3 | -28 | 3 | /
Oc1ccc(/C=C/c2ccc3cccc(O)c3n2)cc1Br | i | 108* | 30 | 14 | 53* | 71*
OCCCNc1cc(-c2ccccc2)nc2cc(-c3ccc(F)cc3)nn12 | i | 10 | 35 | 4 | 51* | 55*
CC1Cc2ccccc2N1C(=O)CSc1nnc(-c2ccc(S(=O)(=O)N3CCCC3)cc2)o1 (stereo not given) | i | / | 17 | -4 | -8 | /
CCCC1(c2ccccc2)NC(=O)NC1=O (stereo not given) | i | -57 | -21 | 10 | 4 | /
Cc1ccc2c(c1)/C(=C/c1ccco1)C(=O)N2 | i | 40 | 4 | 20 | 17 | /
Cc1cccc(C(=O)Nc2ccc(C(=O)/C=C/c3ccncc3)cc2)c1 | i | -13 | 34 | 26 | 62* | 59*
CCOC(=O)C1CCN(S(=O)(=O)c2ccc(Cl)cc2OC)CC1 | i | 4 | 17 | 9 | 17 | /
CCCCCN=Cc1c(C)[nH]n(-c2nc3ccccc3s2)c1=O | i | 36 | 21 | 12 | 56* | 48*
Cc1ccc(Nc2nc3nonc3[nH]c2=O)cc1Cl | i | 3 | 12 | 1 | 18 | /
O=C(/C=C/c1ccccc1Cl)OCC(=O)c1ccc[nH]1 | / | -3 | 7 | 11 | 53* | 45*
Cc1ccc(O)c(C(CC(=O)NC(C)C)c2ccccc2)c1 (stereo not given) | i | -1 | 0 | 8 | 11 | /
COc1ccc(-c2nc3ccccc3c(=O)n2O)cc1 | i | 13 | 40 | 31 | 58* | 52*
SMILES | Rce1 inhib | PfHsp90 set2 | tim10-1 inh | TIM10 inh | tim23-1 inh | tim23-1 confirm
NC(=S)NNc1cccc(Cl)c1 | i | 12 | 21 | 13 | 60* | 61*
NC(CSC1(c2ccc(Cl)cc2)c2ccccc2-c2ccccc21)C(=O)O (stereo not given) | / | -41 | / | / | / | /
O=C(Nc1ncc2c(n1)-c1ccccc1OC2)c1ccc(F)cc1 | i | / | 33 | 24 | 40 | /
CC(Nc1nc(-c2cccnc2)nc2ccccc12)c1ccc(F)cc1 (stereo not given) | i | 12 | -7 | 26 | 59* | 60*
COc1ccc(/C=C/C(=O)Nc2ccc3c(c2)CCC3)cc1OC | i | -4 | -36 | 21 | 54* | 55*
COc1cc(OC)cc(C(=O)Nc2ccc(Nc3ccccc3)cc2)c1 | i | 3 | -10 | 23 | 72* | 59*
Cc1cc2c3c(c1)C(C)CC(C)(C)N3C(=O)C2=O (stereo not given) | i | 1 | 33 | 22 | 53* | 55*
Cc1ccc(NC(=O)c2ncn(CC(=O)N[C@H](CO)Cc3c[nH]c4ccccc34)n2)cc1C | / | -7 | -8 | -13 | 12 | /
Cc1cc(Nc2ccc(F)c(F)c2)nc(-c2ccccc2O)n1 | i | -22 | 17 | 14 | -1 | /
Cc1ccc(C(=O)N/N=C/c2nc3ccccc3n2C)cc1 | i | 9 | 28 | 6 | 54* | 39*
COC(=O)CNC(c1ccccc1)c1cc(Br)ccc1NC(=O)CNC(=O)OCc1ccccc1 (stereo not given) | i | 7 | 28 | 30 | 42 | /
CCCNC(=O)NCCc1c(C)[nH]c2ccccc12 | i | 6 | 7 | -4 | 4 | /
Cc1cccc(-n2cc(-c3ccccc3)c3c(=O)[nH]cnc32)c1 | i | -33 | 29 | 40 | 54* | 48*
Cc1nn(CC(=O)N/N=C/c2ccc3c(c2)OCO3)c(C)c1Br | i | -14 | 12 | 15 | 7 | /
O=C(NCc1ccco1)c1cc2sccc2n1Cc1ccccc1 | i | / | 25 | 35 | 12 | /
Cc1ccc(C2=Nc3ccccc3N=C(C(Cl)Cl)C2)cc1 | i | 35 | -3 | 34 | 52* | 49*
O=C(CSc1nnnn1C1CCCC1)c1ccc2c(c1)OCCO2 | i | 3 | 39 | 34 | 53* | 46*
Cc1ccsc1CN(C)CC(=O)Nc1cccc(S(=O)(=O)N(C)c2ccccc2)c1 | / | / | 28 | 0 | 37 | /
CN1C(=O)C(C)(C)c2cc(S(=O)(=O)N3CCCC3C(=O)NCc3ccccc3Cl)ccc21 (stereo not given) | i | -5 | -5 | 2 | 11 | /
CCSc1nc2ccc(N3C(=O)C4C5C=CC(C5)C4C3=O)cc2s1 (stereo not given) | i | 11 | 13 | 7 | 29 | /
O=C(Nc1ccc(Cl)c(Cl)c1)Nc1ccon1 | i | -31 | 29 | 24 | 53* | 48*
CC1CCCC(NC(=O)NC(=O)CCl)C1C (stereo not given) | i | -18 | 32 | 37 | 47 | /
O=C(NC(=S)Nc1cccc(Cl)c1N1CCCCC1)c1cccs1 | i | -11 | 32 | 38 | 53* | -131
c1ccc(CC(Nc2ccccn2)c2ccccc2)cc1 (stereo not given) | i | -10 | 35 | 38 | 52* | 41*
COc1cc(OC)cc(-c2sc3ccc(OC)cc3c2-c2ccc(OCCN3CCCCC3)cc2)c1 | / | 24 | 14 | 6 | 52* | 26
